NR5A2 inv ag = LRH-1 (NR5A2) inverse agonists, primary screen, cell-based, luminescence, HEK293T, StAR-luciferase reporter. Nuclear receptor subfamily 5 group A member 2 (Homo sapiens), O00482. LRH-1 transfected, 24 h. inhibition, % at 3.6 µM. actives 0.13% (n = 360,000). AID 602396, 2012;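 active = inhibition above the mean inhibition of all tested compounds plus 3 SD, cut at about 73% in these data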
Target sequence (O00482 whole entry, looked up): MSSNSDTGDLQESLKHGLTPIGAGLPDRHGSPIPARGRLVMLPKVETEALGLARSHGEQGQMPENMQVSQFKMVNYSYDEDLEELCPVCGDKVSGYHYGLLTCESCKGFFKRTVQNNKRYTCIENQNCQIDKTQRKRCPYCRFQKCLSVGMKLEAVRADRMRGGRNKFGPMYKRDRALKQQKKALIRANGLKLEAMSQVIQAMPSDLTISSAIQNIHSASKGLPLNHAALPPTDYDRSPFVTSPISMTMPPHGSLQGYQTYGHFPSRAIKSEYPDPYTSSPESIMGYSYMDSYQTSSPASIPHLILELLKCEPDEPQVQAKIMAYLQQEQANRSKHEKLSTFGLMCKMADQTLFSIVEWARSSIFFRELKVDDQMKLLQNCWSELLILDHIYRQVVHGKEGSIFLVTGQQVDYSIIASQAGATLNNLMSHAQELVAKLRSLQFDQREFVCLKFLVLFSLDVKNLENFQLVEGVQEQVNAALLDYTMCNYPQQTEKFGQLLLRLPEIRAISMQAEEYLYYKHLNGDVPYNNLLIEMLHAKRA
SRC2 inh = inhibition of GAL4-SRC2 driven luciferase reporter, primary screen, SRC2 inhibitor project, cell-based, luminescence. HEK293 GAL4-SRC2 luciferase reporter. inhibition, % at 9 µM. actives 0.17% (n = 370,000);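 active = inhibition above the mean inhibition of all tested compounds plus 3 SD, set per campaign, cut at about 52% in these data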
Gli-Sufu block = Gli-Sufu pathway antagonists, primary screen, luciferase luminescence, Sufu-KO-LIGHT cells, uHTS; Sufu-KO-LIGHT fibroblasts, Gli luciferase reporter luminescence; inhibition, % at 5 µM; actives 0.74% (n = 340,000);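 active = inhibition above about 55%, limit read from the data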
SRC1 inh = SRC1 coactivator transcriptional activity inhibitors, primary screen, cell-based, luminescence. Nuclear receptor coactivator 1 (Homo sapiens), Q15788. HEK293 GAL4-SRC1 luciferase reporter. inhibition, % at 3.6 µM. actives 0.12% (n = 360,000). AID 588354, 2011;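 active = inhibition above the campaign mean plus 3 SD, with each screening campaign given its own cutoff, cut at about 60% in these data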
SRC3 inh = SRC3 coactivator transcriptional activity inhibitors, primary screen, cell-based, luminescence | inhibition, % at 3.6 µM | HEK293 GAL4-SRC3 luciferase reporter | Nuclear receptor coactivator 3 (Homo sapiens), Q9Y6Q9 | actives 0.17% (n = 360,000);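 active = inhibition above a per-campaign cutoff, the mean of all compounds plus 3 SD, cut at about 60% in these data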;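 note: higher means less SRC3-driven luciferase light from the GAL4 reporter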
Gli-Sufu confirm = Gli-SUFU pathway antagonists, confirmation, single concentration, luciferase luminescence, Sufu-KO-LIGHT cells. inhibition, % at 5 µM. shares compounds with Gli-Sufu block. Gli luciferase reporter. actives 40% (n = 2,500);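 active = mean inhibition at 5 µM reaching about 45%, limit read from the data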
Gli cytotox = cytotoxicity in Sufu-KO-LIGHT cells, confirmation, cytotoxicity control for Gli-SUFU antagonist project, cell-based, ATP luminescence, single concentration; shares compounds with Gli-Sufu block; cytotoxicity, % at 5 µM; actives 32% (n = 2,500); AID 651994, 2013;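 active = mean cytotoxicity at 5 µM above about 25%, limit read from the data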;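 note: cells exposed to compound overnight for roughly 16 to 18 hours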
Wnt3a counter = Wnt3a reporter signal inhibition, confirmation, counter-screen for Gli-SUFU antagonist project, Wnt-LIGHT cells, luminescence, single concentration; shares compounds with Gli-Sufu block; Wnt3a-driven luciferase reporter; inhibition, % at 6.25 µM; actives 20% (n = 2,500); AID 651995, 2013;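 active = mean inhibition above about 25%, limit read from the data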
Numbers stand for hits; n = inactive; x = no result given. In the library only some 0.83% were active in any assay of this set; here they are far more common.

SMILES | NR5A2 inv ag | SRC2 inh | Gli-Sufu block | SRC1 inh | SRC3 inh | Gli-Sufu confirm | Gli cytotox | Wnt3a counter
COc1ccc2c(c1)c(CC(=O)OCC(N)=O)c(C)n2C(=O)c1ccc(Cl)cc1 | n | n | 64 | n | n | n | n | n
O=C(NCCCc1ccccc1)OC1CCC12CCC(c1ccccc1)CC2 (stereo not drawn) | x | n | x | x | x | x | x | x
CC(=O)OCC1=C(C(=O)O)N2C(=O)C(NC(=O)c3ccc(COc4ccc(Cl)cc4)o3)C2SC1 (stereo not drawn) | n | n | n | n | n | n | n | n
O=C(Cn1nnc(-c2ccccc2)n1)c1ccccc1 | n | n | 57 | n | n | n | n | n
O=C(CSc1cccc[n+]1[O-])N1CCCCCC1 | n | n | n | n | n | x | x | x
CC(=O)c1ccc(N2CCN(c3ccc(C(F)(F)F)cn3)CC2)cc1 | n | n | n | n | n | 51.9 | n | n
CC(NC(=O)c1cccc(Cl)c1)C1CC2CCC1C2 (stereo not drawn) | n | n | n | n | n | x | x | x
Clc1ccc(-c2c[n+]3c(n2-c2ccccc2)SCC3)cc1 | n | n | n | n | n | x | x | x
Cc1ccc(OCCC(=O)N2CCN(c3ccc(O)cc3)CC2)cc1 | n | n | n | n | n | n | n | n
CCc1cc(C(=O)N2CCCC(N3CCN(c4cccc(C(F)(F)F)c4)CC3)C2)n(C)n1 (stereo not drawn) | n | n | 55 | n | n | n | n | n
CCOc1ccc(-c2nc(CSCC(=O)NCC3CCCO3)c(C)o2)cc1 (stereo not drawn) | n | n | 89 | n | n | 89 | n | n
CN(C)c1ccc(N/C(N)=N/c2nc(C(F)(F)F)cc(C(F)(F)F)n2)cc1 | n | n | n | n | n | n | n | n
COC(=O)C1CN(Cc2ccccc2)CCS(=O)(=O)N1Cc1ccc(C)cc1 (stereo not drawn) | x | n | x | x | x | x | x | x
O=C(O)COc1ccccc1/C=N/NC(=O)c1cc(-c2ccc(Cl)cc2)nc2ccccc12 | n | n | n | n | n | x | x | x
O=C(NC1=N[C@@]2(C=C3CCCCC3n3c(=O)n(-c4ccccc4)c(=O)n32)CN1Cc1ccccc1)c1ccccc1 (stereo partly drawn) | x | n | x | x | x | x | x | x
CCCc1nc(SCC(=O)Nc2nnc(CC)s2)c2c(=O)n(C)c(=O)n(C)c2n1 | n | n | 66 | n | n | 50 | n | n
COc1ccc(/C=C2/CN(Cc3ccc(OC)cc3OC)C3=N[C@H](c4ccccc4)CC(=O)N32)cc1 | x | n | x | x | x | x | x | x
CC(C)(C)C(=O)Nc1ccc(N=Nc2ccccc2)cc1 | n | n | 64 | n | n | 54 | 60 | 82
N#CCc1ccc(OC[C@@H](O)CN2CCC(C(O)(c3ccccc3)c3ccccc3)CC2)cc1 | x | n | x | x | x | x | x | x
CCOC(=O)CC[C@@]1(C(=O)OCC)C[C@@H](CC(=O)NCc2cccs2)C(=O)N2CCCC=C21 | x | n | x | x | x | x | x | x
Cc1ccc(C)c(Oc2cc(NC(=O)CCCn3nc(C)c([N+](=O)[O-])c3C)cc([N+](=O)[O-])c2)c1 | n | n | n | n | n | n | n | n
Cc1cc(C2=NNC(=NC3CC3)SC2)c(C)n1-c1c(C)n(C)n(-c2ccccc2)c1=O | n | n | n | n | n | x | x | x
CCOc1ccc(-n2c(SC/C=C/c3ccccc3)nnc2-c2ccco2)cc1 | x | n | x | x | x | x | x | x
Nc1nonc1-n1nnc(C(=O)N/N=C/c2ccncc2)c1CSc1ccccc1 | n | n | 62.4 | n | n | n | n | n
CC1=C(C(N)=O)C(c2cccnc2)n2nc(SCc3ccccc3Cl)nc2N1 (stereo not drawn) | n | x | 58 | n | n | n | n | n
SMILES | NR5A2 inv ag | SRC2 inh | Gli-Sufu block | SRC1 inh | SRC3 inh | Gli-Sufu confirm | Gli cytotox | Wnt3a counter
O=C(C1CCCN(S(=O)(=O)c2ccc(Br)s2)C1)N1CCN(Cc2ccccc2)CC1 (stereo not drawn) | x | n | x | x | x | x | x | x
Cc1ccc(Cn2c(=O)n(C)c(=O)c3sccc32)cc1 | n | n | n | n | n | x | x | x
O=C(c1ccc(Cl)cc1)c1cc([N+](=O)[O-])ccc1N1CCOCC1 | n | n | n | n | n | 51.1 | 47.0 | n
COc1ccc(C2C=C(C)Nc3nc4ccccc4n32)cc1 (stereo not drawn) | n | n | 98.1 | n | n | n | n | n
CCOC(=O)c1[nH]c2ccccc2c1NC(=O)CN1CCCCC1 | n | n | n | n | n | x | x | x
Cc1cccc(Nc2ncnc3ccc(Br)cc23)c1 | n | n | n | n | n | x | x | x
O=C(CSc1cccc[n+]1[O-])CSc1cccc[n+]1[O-] | n | n | 56 | n | n | n | n | n
CC(C)N=C(N)N=C(N)Nc1ccc(Cl)cc1 | n | n | 70 | n | n | 74 | n | 34
COc1ccc(Cn2cc(CN3[C@@H](CC(C)C)COc4ccc(Cl)cc4S3(=O)=O)nn2)cc1 | x | n | x | x | x | x | x | x
CCCc1cc(=O)oc2cc(C)cc(OCC(=O)O)c12 | n | n | 100 | n | n | n | n | n
CCCC(=O)Nc1c(C(=O)OCC)[nH]c2ccccc12 | n | n | 75 | n | n | n | n | n
CCC(=O)N1CCN(c2ccc(NC(=O)c3cc4ccccc4o3)cc2Cl)CC1 | n | n | n | n | n | x | x | x
Cc1ccc(C(C)C)c(OCCn2c(=O)oc3ccccc32)c1 | n | n | 96 | n | n | n | n | n
O=C(O)CCC(=O)Nc1ccc(N=Nc2ccccc2)cc1 | n | x | n | n | n | x | x | x
CSc1nc2c(cc1C#N)CCC2 | n | n | n | n | n | x | x | x
COc1ccc(-c2nc(N)ncc2-c2csc(C)n2)c(O)c1 | n | n | 99 | n | n | n | n | n
O=C(Nc1ccc(F)cc1)OCc1cn(Cc2cccc(Cl)c2)nn1 | x | n | x | x | x | x | x | x
CCNC(=S)NNC(=O)CSc1nnc(-c2ccccc2)n1-c1ccc(Cl)cc1 | x | n | x | x | x | x | x | x
CCCCc1nc(N2CCN(C(=O)c3ccco3)CC2)c(C#N)c2c1CCCC2 | n | n | 66.4 | n | n | n | n | 35.0
CCc1ccc(-c2nc(CSCC(=O)NCc3ccco3)c(C)o2)cc1 | n | 80 | 84 | n | n | 88 | n | 46
